Test results from PubChem BioAssay (EPA / NIEHS).
Calls of active or inactive are those of the source. Rule for the calls: active = hit-call score of the fitted dose curve at least 0.9, where 1 is the maximum; inactive = score below 0.9.

Test: CEETOX_H295R_11DCORT: CeeTox H295R High-throughput Steroidogenesis Assay for 11-Deoxycortisol (11DCORT) (AID 2283432);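 for AC50: 11-deoxycortisol secreted into the medium measured by LC-MS/MS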
Conditions: actives raise or lower the signal
Protocol: CEETOX_H295R is a cell-based, multiplexed-readout assay that uses H295R, a human adrenal gland cell line, with measurements taken at 48 hours after chemical dosing in a 96-well plate.CEETOX_H295R_11DCORT is one of 23 assay component(s) measured or calculated from the CEETOX_H295R assay. It is designed to make measurements of hormone induction, a form of inducible reporter, as detected with absorbance signals by HPLC-MS-MS technology.Data from the assay component CEETOX_H295R_11DCORT was analyzed into 1 assay endpoint. This assay endpoint, CEETOX_H295R_11DCORT, was analyzed with bidirectional fitting relative to DMSO as the negative control and baseline of activity. Using a type of inducible reporter, gain or loss-of-signal activity using HPLC-MS-MS was used to understand synthesis of 11-Deoxycortisol in H295R cell line at 48hr of chemical exposure. To generalize the intended target to other relatable targets, this assay endpoint is annotated to the steroid hormone intended target family, where the subfamily is glucocorticoids.
Cell culture and media preparation procedures were conducted in accordance with OECD Test No. 456 guidelines, with minor modifications. H295R cells (ATCC CRL-2128) were expanded for 5 passages and frozen in batches in liquid nitrogen. Prior to the steroidogenesis assay, H295R cells were thawed and passed at least 4 times. The maximum passage was 10. Cells were maintained in a 1:1 mixture of DMEM/F12 supplemented with 5ml/L ITS+ Premix (BD Bioscience) and 12.5 ml/L Nu-Serum (BD Bioscience). After seeding cells into 96-well plates at 50-60% confluency, cells were allowed to adhere overnight. Prior to chemical testing, culture medium was replaced with 175 uL medium containing 10 uM forskolin to stimulate steroidogenesis for 48 hours. Following prestimulation, forskolin medium was replaced with medium containing test chemical solubilized in DMSO (ensuring a final concentration of 0.1% DMSO). Test chemicals were incubated for 48 hours, then the medium was removed and split into 2 vials containing approximately 75uL each, and stored at -80 C prior to hormone analysis. For steroid quantification, media samples were shipped to OpAns, LLC (Durham, NC) on dry ice, and samples were thawed to room temperature prior to liquid-liquid extraction. Steroid hormones were extracted from media samples using methyl tertbutyl ether (MTBE). An extra derivatization with dansyl chloride was included for estrogen (estrone and estradiol) detection only. Steroid hormones were separated by HPLC, eluted using a reverse phase C18 gradient with electrospray positive ionization, followed by quantification by tandem mass spectrometry (MS/MS). Data were acquired on a MassHunter Workstation Acquisition version B03.01 (Agilent Technologies, Inc.) and processed using MassHunter Quantitative Analysis for QQQ. Accuracy was determined for each hormone analyte from 3 standards to determine upper and lower limits of quantification (ULOQ and LLOQ, respectively) using a 7-point standard curve. Precision and accuracy of the extraction and quantification methods were calculated as the percent relative standard deviation (%RSD) of the spiked standards and percent spiked standard recovered, respectively. The goal was to achieve 100% accuracy (i.e., recover all spiked-in standard at quantification with minimal loss during run time) and good precision (i.e., have %RSD <15% to ensure reproducibility). Test medium was removed following chemical exposure, and cell viability was evaluated in the same wells by MTT. MTT procedures were as follows: after removal of test medium, 500 uL of 0.5 mg/ml of 3-[4,5-dimethylthiazol-2-y]2,5-diphenyltetrazoliumbromide solution was added to the cells. Following a 4-hour incubation at 37 C and 5% CO2 to allow formazan-crystal formation, the MTT solution was removed and blue formazan salt crystals were solubilized using 500uL anhydrous isopropanol with shaking for 20 minutes. […]

SMILES | outcome | AC50
O=C(NC(=O)c1c(F)cccc1F)Nc1ccc(OC(F)(F)C(F)OC(F)(F)F)c(Cl)c1 (configuration not stated) | inactive | –
CC(C)(C)C(O)/C(=C\c1ccc(Cl)cc1Cl)n1cncn1 (configuration not stated) | inactive | –
CCC(C)(C)C(=O)OC1=C(c2ccc(Cl)cc2Cl)C(=O)OC12CCCCC2 | – | 1.11 µM (active)
CCN(CC)C(=O)SCc1ccc(Cl)cc1 | – | 24.6 µM (active)
COP(=S)(OC)Oc1ccc(SC)c(C)c1 | – | 41.5 µM (active)
CNC(=O)/C=C(\C)OP(=O)(OC)OC | inactive | –
CCCN(CCOc1c(Cl)cc(Cl)cc1Cl)C(=O)n1ccnc1 | – | 0.374 µM (active)
CCC(C)Nc1c([N+](=O)[O-])cc(C(C)(C)C)cc1[N+](=O)[O-] (configuration not stated) | – | 74.6 µM (active)
Oc1cc(Cl)ccc1Oc1ccc(Cl)cc1Cl | inactive | –
CC[C@H](C)[C@H]1O[C@]2(C=C[C@@H]1C)C[C@@H]1C[C@@H](C/C=C(\C)[C@@H](O[C@H]3C[C@H](OC)[C@@H](O[C@H]4C[C@H](OC)[C@@H](O)[C@H](C)O4)[C@H](C)O3)[C@@H](C)/C=C/C=C3\CO[C@@H]4[C@H](O)C(C)=C[C@@H](C(=O)O1)[C@]34O)O2 (tested in a mixture with another compound) | inactive | –
CC1(C)C(C=C(Cl)Cl)C1C(=O)OC(C#N)c1ccc(F)c(Oc2ccccc2)c1 (configuration not stated) | inactive | –
O=[N+]([O-])c1c(Cl)c(Cl)c(Cl)c(Cl)c1Cl | inactive | –
CC(C)N(C(=O)COc1nnc(C(F)(F)F)s1)c1ccc(F)cc1 | inactive | –
COc1nn(CSP(=S)(OC)OC)c(=O)s1 | inactive | –
CCc1ccc(C(=O)NN(C(=O)c2cc(C)cc(C)c2)C(C)(C)C)cc1 | inactive | –
Oc1ccc(Cl)cc1Cc1ccccc1 | – | 77.7 µM (active)
O=C(O)COc1ccc(Cl)cc1Cl | inactive | –
N#Cc1c(Cl)c(Cl)c(Cl)c(C#N)c1Cl | inactive | –
O=[N+]([O-])/N=C1\NCCN1Cc1ccc(Cl)nc1 | inactive | –
C#CCN1C(=O)COc2cc(F)c(N3C(=O)C4=C(CCCC4)C3=O)cc21 | inactive | –
CNC(=O)Oc1ccccc1OC(C)C | inactive | –
C[C@H]1[C@H](c2ccc(Cl)cc2)SC(=O)N1C(=O)NC1CCCCC1 | inactive | –
